ChEMBL document CHEMBL4513216, “Probing the Open Global Health Chemical Diversity Library for Multistage-Active Starting Points for Next-Generation Antimalarials” (ACS Infect Dis, 2020)
The campaign covered roughly 69,000 compounds. About 8,600 (12%) showed an effect of 50% or more. The entries come from a sample that favours strong results as a whole.

System: Plasmodium berghei
Experiment: Screen against P. berghei liver stage (PbLuc), transformed with Luciferase, at 10uM
Assay type: functional, HepG2
Conditions: tested at 10 uM

Structure (SMILES)	INHIBITION
OC(CN1CCN(Cc2nnc(C3CC3)o2)CC1)c1ccccc1 (centres undefined)	-7.06%
COCCC1(CO)CCCN(C(=O)c2cccnc2O)C1 (centres undefined)	56.3%
Cc1cccc(CCC(=O)Nc2ccnn2C2CCS(=O)(=O)C2)c1 (centres undefined)	37.1%
CC(C)Oc1ncccc1CNC(=O)Nc1ccccn1	-17.6%
CC(Cn1ccnc1)NC(=O)C1(c2cccc(Cl)c2)CC1 (centres undefined)	19.4%
CC(=O)N(Cc1noc(C2CC2)n1)C1CCN(CC(=O)NC2CC2)C1 (centres undefined)	-11.9%
Cc1ccc(C(=O)N2CCc3c(CNc4ncccn4)cncc3C2)o1	-66.6%
CC(C)CNC(=O)NC(=O)C(C)Nc1cccc(CN2CCOC2=O)c1 (centres undefined)	-34.2%
Cc1cccc(C(=O)N2CC(Cc3nccc4ccn(C)c34)C2)n1	-23.8%
CC(C)CN1CCc2[nH]cnc2C12CCN(C(=O)c1cnn(C)c1)CC2	51.8%
O=C(CN1CCOC(Cn2cccn2)C1)Nc1cccnc1 (centres undefined)	10.7%
N#Cc1ccsc1NC(=O)CN1CCn2c(nnc2C2CC2)C1	23.4%
Cc1ccc(NC(=O)Nc2c(O)c3ccccc3oc2=O)cc1C	-43.7%
Cc1cc(CN[C@H](C(N)=O)[C@@H](C)O)c(C)s1	38.7%
Cc1noc(C)c1CN1CCn2cc(CNC(=O)C3CCC3)nc2C1	45.2%
CS(=O)(=O)c1cccc(OCC(=O)N2CCCC2c2ccc[nH]2)c1 (centres undefined)	61.6%
COc1ccc(Cl)cc1S(=O)(=O)N(C)CC(=O)Nc1ccon1	-44.8%
CCOc1ccc(C(=O)NCc2ccnc(N3CCCC3)c2)cn1	70.5%
Cc1ccc(N2CC3(COCCN(Cc4nccs4)C3)OCC2=O)s1 (centres undefined)	-17%
c1ccc(Oc2cccc(OC34CCCN(CC3)C4)c2)cc1 (centres undefined)	65.7%
COc1cccc(SCCCn2cnc3c(N)ncnc32)c1	52.1%
COc1cccc2sc(N(C)CC(=O)NCc3nc(C)no3)nc12	-14.9%
O=C(CN1CCCCCC1)NCc1ccc2[nH]c(=O)[nH]c2c1	-20.1%

Structure (SMILES)	INHIBITION
CN1CCC(C)(CN(C)C(=O)c2ccc(CCC(C)(C)O)cc2)C1 (centres undefined)	1.71%
CCn1cc(CN2CCC(c3ccncc3)CC2)cc1C#N	13%
CC1(c2ccc(Br)cc2)CC(=O)N(CCC#N)C1=O (centres undefined)	-12.2%
COc1cnc(N2CCN(C)CC2)nc1-c1ccnn1C	20.8%
c1cncc(CN2CCCn3nnc(CN4CCCCC4)c3C2)c1	16.8%
CCc1noc(C(C)N2CCN(CCOCC(F)(F)F)CC2)n1 (centres undefined)	-5.545%
CN(C)c1cc(CNc2cncc(-n3cccn3)n2)ccn1	-6.14%
COCCN1CCN(S(C)(=O)=O)Cc2ccc(C)nc21	16.9%
COc1cccc(-c2cnc(C3CCNCC3)cn2)c1	-28.6%
COC1(CNC(=O)NCc2ccccc2)CCSC1 (centres undefined)	18.7%
O=C(CCN1C[C@@H]2CC[C@H]1CN(c1ncccn1)C2)NCc1ccco1	6.67%
CN(CC1(C)COC1)C(=O)c1cc(-c2cnn(C)c2)nc2ccccc12	9.7%
O=C(c1cscn1)N1CCC2(CN(Cc3ccncc3)C2)C1	24.9%
CC(NS(=O)(=O)CCc1ccccn1)c1ccccc1Br (centres undefined)	-9.35%
CCn1ccnc1CN(C)c1cc(N(C)C)ncn1	57.3%
c1sc(C2CCCCC2)nc1CN1CCn2c(nnc2C2CC2)C1	38.8%
CC(C)(C)NC(=O)c1cnc2n1CCCC2	-107%
Cn1c(CCNC(=O)Nc2cn[nH]c2)nc2ccc(F)cc21	-5.52%
O=C(c1cnccn1)N1CCc2ncnc(-c3cccnc3)c2CC1	32.7%
CC(C)n1nc(CN2CCOCC2)c2c1CN(Cc1ccsc1)C2	-18.2%
CCN1CC(CN(C)Cc2nc(-c3ccc(F)cc3)oc2C)CC1=O (centres undefined)	34.2%
Cc1cc(NC(=O)CN2CCc3cncnc3C2)on1	43.3%
O=c1nc(CNc2ccccc2)[nH]n1Cc1ccccc1	-31.6%

Structure (SMILES)	INHIBITION
CCOCCN1CCN(CCCS(C)(=O)=O)CC1C (centres undefined)	-52.5%
Cc1nc(C)c(C(=O)N2CCc3nc4c(C)csc4c(=O)n3CC2)s1	39.7%
Cc1ccccc1CN1CCCN(C(=O)c2ccn(C)c(=O)c2)CC1	-7.46%
CC(C)n1ccnc1C1CCCN(c2ccccn2)C1 (centres undefined)	24.6%
Cc1occc1C(=O)NCC(=O)NCCOc1ccc2c(c1)CCC2	42.3%
O=C(O)c1cc(-c2cccs2)nc2c(Br)cnn12	15.9%
Cn1c(CO)nnc1SCc1c(F)cccc1Br	15.5%
O=C(Nc1nncs1)N1CCC(c2ccc(O)cc2)CC1	-1.45%
COc1ccc(C(=O)Nc2c(C(=O)N(C)C)nn(C)c2C)cc1	61.5%
O=C(CCc1ccccc1)N1CCCCC1C1OCCO1 (centres undefined)	72.1%
O=S(=O)(Cc1ccccc1F)NCCCN1CCCCC1	36.3%
CC(C)(C)c1cn(CC2CCCN(c3cnc4ccccc4n3)C2)nn1 (centres undefined)	89.6%
Cc1noc([C@@H]2CC[C@@H]3[C@@H](CCN3S(=O)(=O)c3cccnc3)O2)n1	-2.53%
CCc1ccc2nc(-c3cnn(C)c3)cc(C(=O)N3CCCC3)c2c1	7.3%
Cc1cnn(CCNC(C)c2nnc(-c3ccccc3)o2)c1 (centres undefined)	54.8%
CCc1nnsc1C(=O)NCc1nnc2n1CCC2	60%
c1ccc(-c2nnc(CNCCn3cccn3)o2)cc1	32.6%
O=C(c1ccncc1F)N1C[C@@H]2CC[C@H]1CN(Cc1cccnc1)C2	22.7%
Cc1cnc(N2C[C@@H]3C[C@H](C(=O)N(C)C)[C@H](C2)O3)nc1	17.3%
Cc1nc(C(=O)N2CCCC2c2cncc(CN3CCCC3)n2)co1 (centres undefined)	-33.6%
CCC(C#N)NC(=O)CCNC(=O)C(C)(C)C (centres undefined)	-0.991%
O=c1cc(C2CCNCC2)nc(Cc2cccc(Cl)c2)[nH]1	52.2%
COc1ccccc1OCC(=O)N1C[C@@H]2CN(C)CCO[C@@H]2C1	55.6%
